This is a sample that favours compounds with a hit; in the whole collection about 3.7% have one here.
Nrf2 inh – Nrf2 pathway inhibition | A549 ARE-Fluc reporter, luciferase luminescence, 18-24 h | Potency, µM (doses to about 46 µM), for inactives: at the highest dose activity change, negative = inhibition, hits mostly inhibitors | hit rate 2.1% among 360,000; further: on the % scale 0 is the no-effect control and ±100 the full control effect; nearly all actives have a fitted effect of over 60% in size
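Reporter: ARE-Fluc in A549. Exposure: 18-24 h, 37 °C, 5% CO2, 5% FBS OPTI-MEM. Readouts: fluorescent cytotoxicity (CellTiter-Fluor), then luminescent Nrf2 signal after BugLite.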
Nrf2 ARE act – activates Nrf2 signaling; hit rate 0.31% among 410,000; Potency, µM (series often up to 46.1 µM), inactives show at the highest dose activation, hits mostly activators; AREc32 ARE-luciferase reporter (MCF7-derived line), luminescence, 24 h; further: % of control where 0% means no effect; nearly all actives have a fitted effect of over 65% in size
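ARE activation measured as luciferase luminescence (Steady-Glo, 30 min RT) in AREc32_Fluc cells after 24 hr compound exposure at 37 deg C, 5% CO2; cells seeded overnight at 1000/well in OPTI-MEM, 5% FBS.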
A549 tox-1 – kills or reduces viability of A549 cells in Nrf2 counter-screen | A549 ARE-Fluc cells, CellTiter-Fluor viability, 18-24 h | Potency, µM (titrated, usually from 46 µM), inactives show top-dose activity change, negative = cytotoxicity, actives largely listed as inhibitors | hit rate 0.16% among 390,000; further: on the % scale 0 is the no-effect control and ±100 the full control effect
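A549 ARE-Fluc cells in 5% FBS OPTI-MEM, 5000 cells/well, rested 2 h then exposed to compounds in concentration-response for 18-24 h at 37 °C. Viability by CellTiter-Fluor fluorescence (Ex 405/Em 525) after 30 min; luciferase luminescence (BugLite, 15 min, RT) read afterwards.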
ELG1 repair inh – ELG1-dependent DNA repair inhibition; HEK293T ELG1-luciferase reporter, luminescence, 16 h; DNA damage induced by 5-fluorouridine; AID 504467; hit rate 2.3% among 330,000; Potency, µM (highest dose often 46.1 µM), without a hit: top-dose activity change, negative = inhibition, actives largely listed as inhibitors; further: on the % scale 0 is the no-effect control and ±100 the full control effect; nearly all actives have a fitted effect of over 55% in size
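Luminescence from the luciferase reporter, measured 30 min after ONE-Glo reagent at room temperature, was the read-out. Beforehand, 2,000 cells per well were exposed for 16 hr at 37 °C to 5-fluorouridine together with compound or vehicle.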
FLuc counter 3 – counter-screen for Nrf2 inhibitors: firefly luciferase enzyme inhibition; shares compounds with Nrf2 inh; purified firefly luciferase, luminescence inhibition; Potency, µM (titrated, usually from 57.5 µM), without a hit: at the top dose activity change, negative = inhibition, hits mostly inhibitors; hit rate 4% among 1,400; further: on the % scale 0 is the no-effect control and ±100 the full control effect; nearly all actives have a fitted effect of over 65% in size
Target sequence (P08659 whole entry, looked up): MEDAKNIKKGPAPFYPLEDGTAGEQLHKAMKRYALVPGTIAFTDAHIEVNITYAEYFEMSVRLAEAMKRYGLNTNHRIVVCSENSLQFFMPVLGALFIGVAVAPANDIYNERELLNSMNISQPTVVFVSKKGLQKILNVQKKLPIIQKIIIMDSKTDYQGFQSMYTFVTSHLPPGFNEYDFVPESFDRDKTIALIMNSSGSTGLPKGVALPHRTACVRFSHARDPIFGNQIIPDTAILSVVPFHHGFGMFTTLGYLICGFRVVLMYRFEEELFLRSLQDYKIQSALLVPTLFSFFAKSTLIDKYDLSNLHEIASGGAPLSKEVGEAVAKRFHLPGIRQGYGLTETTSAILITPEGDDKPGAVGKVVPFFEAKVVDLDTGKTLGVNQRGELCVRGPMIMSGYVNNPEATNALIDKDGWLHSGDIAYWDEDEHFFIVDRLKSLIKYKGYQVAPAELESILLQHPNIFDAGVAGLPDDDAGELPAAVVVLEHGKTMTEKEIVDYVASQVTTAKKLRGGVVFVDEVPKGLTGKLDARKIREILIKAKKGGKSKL
A549 tox-2 – toxic to A549 ARE-Fluc cells in Nrf2 counterscreen; A549 ARE-Fluc cells, cytotoxicity counterscreen; hit rate 2% among 1,400; shares compounds with Nrf2 inh; Potency, µM (titrated, usually from 46.1 µM), for inactives: at the highest dose activity change, negative = cytotoxicity, most hits filed as inhibitors;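 further: cells exposed to compounds for 18 to 24 hours; on the % scale 0 is the no-effect control and ±100 the full control effect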
ARE-Fluc inh – confirmation of Nrf2 inhibitors in A549 ARE reporter cells. AID 720524. A549 ARE-firefly luciferase reporter, luminescence. hit rate 74% among 1,400. shares compounds with Nrf2 inh. Potency, µM (doses to about 46.1 µM), without a hit: at the top dose activity change, negative = inhibition, hits mostly inhibitors; further: on the % scale 0 is the no-effect control and ±100 the full control effect; nearly all actives have a fitted effect of over 65% in size
* = called active by the depositor; ? = inconclusive; . = not tested or not shown; ! = not active in a repeat; [ ] = remark or other dose. The call rests on the fitted dose curve; in most records, active means well fitted curve in the direction sought with a large enough effect; inconclusive means small, poorly fitted or top-dose-only effect, or another doubt; inactive means no such curve, though single readings can be large; an effect the other way counts as inactive or inconclusive. Potency means the concentration at half of the fitted maximal effect.

SMILES	Nrf2 inh	Nrf2 ARE act	A549 tox-1	ELG1 repair inh	FLuc counter 3	A549 tox-2	ARE-Fluc inh
COc1ccc2c(c1)c(C)cc[n+]2Cc1ccccc1	6.5µM*	-1%	-18%	15%	-1%	0%	10µM*
CC(=O)OCC(=O)[C@@]1(O)CC[C@H]2[C@@H]3C[C@H](C)C4=CC(=O)C=C[C@]4(C)[C@H]3[C@@H](O)C[C@@]21C	0.052µM*	1%	1%	23%	4%	-7%	0.052µM*
C=CCC[C@@H](Cc1ccc(F)cc1)C(=O)OC[C@@H](Cc1c[nH]c2ccccc12)NC(=O)[C@H](CC=C)CC(=O)N[C@H](CO)Cc1ccccc1	?	0%	?	12%	.	.	.
CCOc1ccc(Nc2cc(C)nc3ccc(C)cc23)cc1	4%	7%	-18%	.	.	.	.
COC(=O)c1[nH]c2c(c1C)C(=O)CC(c1cc(OC)c(OC)c(OC)c1)C2 (configuration not stated)	9.2µM*	3%	0%	-18%	4%	-6%	?
Cc1nc2ccc(NS(=O)(=O)c3ccc(F)c(C)c3)cc2[nH]1	8.2µM*	-1%	-2%	?	-1%	-3%	5.8µM*
COc1ccc(C(=O)N2CC(=O)Nc3ccc(C)cc3C2c2ccc(F)cc2)c(OC)c1 (configuration not stated)	9%[9.27 µM]	4%	-12%	.	.	.	.
CC(=O)c1c(C)[nH]c(C(=O)OCC(=O)NCc2ccc(Cl)cc2)c1C	8.2µM*	6%	-14%	?	2%	0%	13µM*
Cc1csc(C)[n+]1CCC1CCCCC1	.	.	.	.	4%	-8%	15µM*
CC(=O)N(C(C)=O)c1ncc2c([nH]c3ccccc32)c1C#N	8.2µM*	0%	-15%	?	-18%	-11%	.
CCN1/C(=C/c2ccc3cc(C)cc(C)c3[n+]2CC)Sc2cc(C)ccc21	?	0%	16µM*	?	-11%	?	1.6µM*
CC(=O)c1ccc(S(=O)(=O)N2CCN(CCOc3ccc(Br)cc3)CC2)cc1	4.1µM*	1%	?	-24%	0%	-8%	5.8µM*
O=c1[nH]c(=O)n(C2OC(CO)C(O)C2O)cc1F (configuration not stated)	?	0%	?	.	2%	?	0.15µM*
COc1cc(NC(=O)Cn2nnc(-c3ccc(C(F)(F)F)cc3)n2)c(C(=O)O)cc1OC	.	5%	6%	.	.	.	.
Cc1cc(=O)[nH]c(N/N=C/c2cc(C)n(CC(F)(F)F)c2C)n1	4.1µM*	1%	-12%	?	-7%	-20%	1.5µM*
COc1cc2c(NC3CCN(C(C)C)CC3)nc(N3CCCN(C)CC3)nc2cc1OCCCN1CCCC1	.	.	.	.	-2%	?	1.5µM*
COc1ccc(OC)c(CCNC(=O)C(C)n2nc(C)c3c(C)n(-c4ccc(C)cc4)nc3c2=O)c1 (configuration not stated)	6.5µM*	-1%	?	-13%	-1%	?	3.7µM*
CCN(C(=O)COC(=O)c1nc(Cl)ccc1Cl)c1c(N)n(Cc2ccccc2)c(=O)[nH]c1=O	7%	15%	0%	.	.	.	.
COc1ccc(CCNc2cc(N3CCN(C(=O)c4ccccc4F)CC3)ccc2[N+](=O)[O-])cc1OC	2.1µM*	1%	?	4.1µM*	1%	-27%	6.5µM*
CCN(CC)S(=O)(=O)c1ccc(N2CCOCC2)c(NC(=O)C(=O)c2c(-c3ccccc3)cc3ccccn23)c1	-11%	-1%	-5%	?	.	.	.
CCOc1ccc(S(=O)(=O)Nc2cnc3ccccc3c2)cc1	4.1µM*	0%	-11%	-20%	0%	0%	6.5µM*
C[C@H]1CCC/C=C/[C@@H]2C[C@H](O)C[C@H]2[C@H](O)[C@H](S(=O)c2ccc(O)cc2)CC(=O)O1 (some centres not stated)	0.26µM*	0%	?	.	1%	?	0.52µM*
CN(C)CCCN(C(=O)/C=C/c1cccs1)c1nc2c(F)cccc2s1	4%	?	-7%	1%	.	.	.
COc1ccc(CCNC(=O)c2cc(-c3ccc(C)c(C)c3O)n[nH]2)cc1OC	4%	3%	1%	?	.	.	.
CN(C)/C=C/C(=O)c1cccc(Cl)c1	-21%	4%	-17%	?	.	.	.
SMILES	Nrf2 inh	Nrf2 ARE act	A549 tox-1	ELG1 repair inh	FLuc counter 3	A549 tox-2	ARE-Fluc inh
O=C(COC(=O)c1ccc[nH]c1=O)Nc1ccc(N2CCCCC2)cc1	2.3µM*	-3%	-1%	-23%	11µM*	-1%	4.1µM*
COc1ccc(C(=O)/C=C/C(=O)N(Cc2ccccc2)C(C(=O)NC2CCCCC2)c2ccncc2)c(O)c1 (configuration not stated)	-2%	3%	-6%	?	.	.	.
Cc1ccc(-c2cn(-c3cccc(Cl)c3)c(S(=O)(=O)CC(=O)Nc3cccc(C)c3)n2)cc1	21%[9.27 µM]	6%	-21%	.	.	.	.
c1ccc(-c2nnc(-c3ccccn3)nc2NC2CCCCC2)cc1	1.8µM*	5%	?	18µM*	-14%	?	4.1µM*
CCOCCc1nn2c(=O)cc(COC(=O)c3cccc(C)c3)nc2s1	9%	6%	0%	.	.	.	.
CCOc1ccc(NC(=O)[C@@H]2CCCN2C(=O)c2cccs2)cc1S(=O)(=O)N1CCCCC1	6%	0%	10%	-22%	.	.	.
Cc1ccc(C)c(NC(=O)CN(C)C(=O)c2cccc(S(=O)(=O)N3CCCC3)c2)c1	-11%	0%	1%	?	.	.	.
CC1CN(C(=O)COC(=O)c2cc(=O)[nH]c3ccccc23)CC(C)O1 (configuration not stated)	.	0%	.	.	.	.	.
FC(F)(F)c1ccc(/C=N/NC(=S)NC2CCCCC2)cc1	-10%	4%	3%	-19%	.	.	.
Cc1c(Cl)cccc1NC(=O)Cn1cc(C(=O)C2CCCCC2)c2ccccc21	2.9µM*	0%	-21%	.	0%	-16%	.
Cc1c(NC(=O)COC(=O)c2c3c(nc4ccccc24)CCCC3)c(=O)n(-c2ccccc2)n1C	4%	2%	-1%	-24%	.	.	.

Compound activity from PubChem.
